FBPA Giardia inh: inhibitors of Giardia lamblia fructose-1,6-bisphosphate aldolase; AID 2451; actives 0.71% (n = 290,000); purified Giardia FBPA; Potency, µM (highest dose often 59.6 µM), hits mostly inhibitors; also: nearly all actives have a fitted effect of over 55% in size
Target sequence (A8B2U2 whole entry, looked up): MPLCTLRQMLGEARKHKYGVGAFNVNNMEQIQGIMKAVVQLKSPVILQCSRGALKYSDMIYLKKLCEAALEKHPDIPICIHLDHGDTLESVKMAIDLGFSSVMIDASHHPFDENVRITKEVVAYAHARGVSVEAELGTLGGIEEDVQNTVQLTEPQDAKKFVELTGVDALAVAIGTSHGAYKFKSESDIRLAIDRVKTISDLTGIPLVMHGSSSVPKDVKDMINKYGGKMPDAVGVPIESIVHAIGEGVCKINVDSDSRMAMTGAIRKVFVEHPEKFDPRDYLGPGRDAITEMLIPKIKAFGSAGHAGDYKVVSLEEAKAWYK
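Giardia FBPA (40 nM reagent) was preincubated 10 min at RT with compound (up to 57.5 uM final), then substrate plus GAPDH/TPI/NAD/arsenate coupling system with diaphorase/resazurin was added; resorufin fluorescence (525/598 nm) was read after 20 min.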
Pf growth 96h: P. falciparum growth inhibition at 96 hour, primary screen for plastid delayed-death inhibitors. P. falciparum luciferase reporter growth, 96 h. Potency, µM (titrated, usually from 28.7 µM), actives largely listed as inhibitors. actives 6.9% (n = 320,000). AID 504834
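Compounds incubated with erythrocytes infected by luciferase-expressing P. falciparum (2% hematocrit, 0.05% parasitemia final) for 96 hours, 37 C in 5% CO2. Growth inhibition scored as decreased luciferase luminescence.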
CHX counter: counter-screen hit for Shiga toxin inhibitors, cycloheximide. cell reporter, cycloheximide protein synthesis inhibition counterscreen. max response, %. actives 12% (n = 300,000). AID 2314; in the data active = max response mostly above about 13%, no sharp cut-off; inactive = mostly below about 14%; also: read at 38.3 µM for the half of the compounds with a filed dose
Shiga toxin inh: blocks Shiga toxin action in Vero cells; Vero cells, Shiga toxin protein synthesis inhibition reporter; actives 9.2% (n = 290,000); inhibition, % at 38.7 µM; AID 2315; in the data active = inhibition mostly above about 28%, no sharp cut-off; inactive = mostly below about 43%
Pf growth 48h: P. falciparum growth inhibition at 48 hours (one generation) | P. falciparum luciferase growth in erythrocytes, 48 h | Potency, µM (titrated, usually from 28.7 µM), hits mostly inhibitors | actives 5.9% (n = 310,000) | AID 504832
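Read-out is firefly luciferase luminescence from an integrated reporter in P. falciparum, so falling signal marks reduced parasite growth. Infected erythrocytes were at 2% hematocrit and 0.1% parasitemia (final) in Albumax-supplemented RPMI 1640.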
NS1 function inh: inhibitors of influenza NS1 protein function; actives 0.4% (n = 270,000); Potency, µM (top dose mostly 46.1 µM); AID 2326; calls by dose curve; also: actives are rising curves; nearly all actives have a fitted effect of over 50% in size
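Recovery from NS1-induced slow growth read by OD600 in budding yeast switched to galactose assay medium (pH 6.0, -URA) at 1:100 dilution. Compound 23 nl per well; the matching strain lacking NS1 serves as control.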
Large screens that a line does not name were inactive. Only some compounds are listed: those with a hit (about 21% of all), similar ones and a draw of the others. Unless noted, calls follow the shape of the dose curve; as a rule, active = well fitted curve in the direction sought with a large enough effect; inconclusive = small, poorly fitted or top-dose-only effect, or another doubt; inactive = no such curve, though single readings can be large; an effect the other way counts as inactive or inconclusive.

O=C(Cc1cccs1)Nc1ccccc1F	CHX counter 18
O=C1Nc2cc(Cl)c(Cl)cc2N(O)N1c1ccccc1	CHX counter 30 (no result: Pf growth 48h)
CCNC(C)Cc1cccc(C(F)(F)F)c1 (stereo unspecified)	Pf growth 96h 13µM (no result: NS1 function inh)
CCOC(=O)CCC(=O)NCc1ccc2[nH]c(C)cc2c1	Pf growth 96h inconclusive, Pf growth 48h inconclusive
COCCN=c1scc(-c2ccc3c(c2)NC(=O)CO3)n1/N=C(\C)c1ccc(O)cc1	FBPA Giardia inh inconclusive, Pf growth 96h inconclusive, Pf growth 48h 10µM
NC(=O)Cc1nc(-c2ccc(Br)cc2)cs1	Shiga toxin inh 37
CCCCNC(=O)CSc1nnc(-c2ccc(S(=O)(=O)N3CCCC3)cc2)n1C	Pf growth 48h inconclusive
Cc1ccc2c(CN3CCN(S(=O)(=O)c4ccc(Cl)cc4)CC3)cc(=O)oc2c1C	Pf growth 96h inconclusive, Pf growth 48h 4.15µM (no result: FBPA Giardia inh, CHX counter, Shiga toxin inh, NS1 function inh)
COC(=O)c1sccc1NC(=O)CC1C(=O)NCCN1C(=O)c1ccc(F)cc1 (stereo unspecified)	none
COc1cccc(NC(=O)C(OC(=O)c2cnc(C)cn2)c2ccccc2)c1 (stereo unspecified)	Pf growth 48h inconclusive (no result: FBPA Giardia inh, CHX counter, Shiga toxin inh, NS1 function inh)
C/C(CC(=O)Nc1ccc(N(C)C)cc1)=N\NC(=O)c1ccc(Cl)cc1	CHX counter 27
Cc1cccc(C)c1NC(=O)CN(C)C(=O)c1cccc(S(=O)(=O)N2CCN(c3ccc(F)cc3)CC2)c1	Pf growth 96h inconclusive, Pf growth 48h 16.5µM (no result: FBPA Giardia inh, CHX counter, Shiga toxin inh, NS1 function inh)
CC(=NCc1cccc(Cl)c1)c1nc(-c2ccco2)oc1O	Pf growth 96h inconclusive, CHX counter 23, Shiga toxin inh 49, Pf growth 48h inconclusive
C=CCN(CC=C)S(=O)(=O)c1ccc(C(=O)Nc2nnc(CSC)o2)cc1	FBPA Giardia inh inconclusive, Pf growth 96h inconclusive, Pf growth 48h 11.7µM (no result: NS1 function inh)
CCN1CCCC1Cn1c(-c2ccccc2)nc2c(N(CCOC)CCOC)nc(C)nc21 (stereo unspecified)	none (no result: Pf growth 96h, CHX counter, Shiga toxin inh, Pf growth 48h, NS1 function inh)
CC(C)NC(=O)C(Cc1ccccc1)N1C(=O)c2ccccc2C1=O (stereo unspecified)	none
CC(NCC(O)COCCC12CC3CC(CC(C3)C1)C2)c1ccccc1 (stereo unspecified)	Pf growth 48h 5.22µM
O=C(NCC(=O)N(c1ccccc1)C(C(=O)NC1CCCC1)c1cccnc1)c1cccs1 (stereo unspecified)	none
CC(c1ccccc1)N1C(=O)CC(Sc2ncccc2C(=O)O)C1=O (stereo unspecified)	Pf growth 96h 2.1µM
Cc1ccc(S(=O)(=O)N2CCOC23CCN(S(=O)(=O)c2c(C)cc(C)cc2C)CC3)cc1	Pf growth 96h 4.7µM, Pf growth 48h inconclusive (no result: FBPA Giardia inh, CHX counter, Shiga toxin inh, NS1 function inh)
Cc1ccc(C(OCC(O)CNCc2ccc(F)cc2)c2ccccc2)cc1 (stereo unspecified)	FBPA Giardia inh inconclusive, Pf growth 96h 4.65µM (no result: Pf growth 48h)
COc1ccc(CN(C)C(=O)c2cc(-c3ccccc3)nc3ccc(C)cc23)c(OC)c1OC	Pf growth 96h inconclusive, CHX counter 16.8, Pf growth 48h 8.28µM (no result: FBPA Giardia inh)
O=C(CNC(=S)N(Cc1ccccc1Cl)C1CCCC1)NCCN1CCOCC1	Pf growth 48h 10.4µM (no result: NS1 function inh)
C=C(C)CSc1nnc(-c2ccc(OC)cc2)n1N	CHX counter 44.6, Shiga toxin inh 53.3
COC(=O)COc1ccc(C2NC(=O)NC(c3ccccc3)=C2C(C)=O)cc1Br (stereo unspecified)	Pf growth 96h inconclusive
Cc1ccc(-n2nc3c(c2NC(=O)C(C)C)CS(=O)(=O)C3)cc1	none
CN1CCN(c2ccc(NC(=O)c3ccc(-c4cccc([N+](=O)[O-])c4)o3)cc2)CC1	Pf growth 48h 1.47µM
COc1ccc(/C=C2\N=C3CCCCCN3C2=O)cc1	CHX counter 41, Shiga toxin inh 76 (no result: NS1 function inh)
Clc1ccc(-c2nc3ccccn3c2CN2CCOCC2)cc1	CHX counter 21, Shiga toxin inh 25, Pf growth 48h inconclusive
c1ccc(CSc2ccc(-c3ccccn3)nn2)nc1	FBPA Giardia inh inconclusive, CHX counter 48, Shiga toxin inh 98 (no result: NS1 function inh)
CCOc1ccccc1NC(=O)c1cccc(NC(=O)CC(c2ccccc2)c2ccccc2)c1	Pf growth 96h inconclusive, Pf growth 48h inconclusive, NS1 function inh inconclusive
CC(=O)c1sc2nsc(SCCN3CCCC3)c2c1N	Pf growth 96h inconclusive, CHX counter 20.1, Pf growth 48h inconclusive
O=C1CCCCN1CCC(=O)N1CCCC(N2CCN(c3ccccc3)CC2)C1 (stereo unspecified)	none (no result: FBPA Giardia inh)
CSC1=C(C#N)C(c2sccc2C)CC(=O)N1 (stereo unspecified)	none
COCCCn1c2nc3ccccc3nc2c2c(=O)n(Cc3ccc(Cl)cc3)cnc21	Pf growth 48h inconclusive
CC1(OC(=O)c2cnc3ccccc3n2)C(=O)C=C2C=C3CCCN3C=C2C1=O (stereo unspecified)	none (no result: Pf growth 96h, CHX counter, Shiga toxin inh, Pf growth 48h, NS1 function inh)
O=C(CCCO)N/N=C/c1ccccc1[N+](=O)[O-]	Shiga toxin inh 39
Cc1cc(C)n(C(=O)c2c([N+](=O)[O-])cnn2C)n1	none
C#CCOCCOCCOCCNc1nc(N2CCN(C(=O)C(Cc3cc4ccccc4[nH]3)n3cc(C(N)C(C)CC)nn3)CC2)nc(N2CCN(C(=O)C(Cc3cc4ccccc4[nH]3)n3cc(C(N)C(C)CC)nn3)CC2)n1 (stereo unspecified)	Pf growth 96h 4.1µM, Pf growth 48h inconclusive
Cc1c(-c2ccc(F)cc2)nc(N)c(C#N)c1-c1cccs1	none
CC1(C)CCC[C@@]2(C)C1CC[C@@](C)(O)[C@@H]2CC[C@@](C)(O)C1CO1 (stereo partly specified)	none (no result: Pf growth 96h, CHX counter, Shiga toxin inh, Pf growth 48h, NS1 function inh)
CC(OC(=O)c1ccc(Cl)nc1)C(=O)NCc1ccc2c(c1)OCO2 (stereo unspecified)	none (no result: FBPA Giardia inh, CHX counter, Shiga toxin inh, NS1 function inh)
CC(Nc1ccc2c(c1)OCCO2)C(=O)Nc1ccc2c(c1)OCO2 (stereo unspecified)	none (no result: NS1 function inh)
COc1ccc(-c2cc(C(=O)N(C)CCc3ccc(OC)c(OC)c3)c3ccccc3n2)cc1	none (no result: FBPA Giardia inh)
CCC(=O)N1CCc2cc(Br)cc(S(=O)(=O)CCC(=O)N(CC)CC)c21	Pf growth 96h inconclusive, Pf growth 48h inconclusive (no result: NS1 function inh)
O=C(N/N=C/c1oc(O)c2ccccc12)c1ccccc1O	none (no result: NS1 function inh)
COc1ccc(-c2noc(CN(C)Cc3ccccc3)n2)c(OC)c1OC	Pf growth 96h 3.7µM, CHX counter 14.6
COCCCN1C(=O)c2ccc(C(=O)Nc3ccccc3Cl)cc2C1=O	Pf growth 96h inconclusive
O=C(NCCNC(=O)c1ccccc1Br)c1ccccc1Br	Pf growth 96h inconclusive
O/N=C1\CCSc2ccc(F)cc21	CHX counter 33, Shiga toxin inh 58
CCN(C(=O)COC(=O)c1c(-c2ccccc2)noc1C)c1c(N)n(Cc2ccccc2)c(=O)[nH]c1=O	Pf growth 96h inconclusive, Pf growth 48h inconclusive (no result: FBPA Giardia inh)
COCCNC(=S)Nc1ccc(S(=O)(=O)Nc2cnc3ccccc3n2)cc1	none
CC1CC1C(=O)OCC(=O)NC(=O)NC12CC3CC(CC(C3)C1)C2 (stereo unspecified)	CHX counter 43, Shiga toxin inh 86 (no result: NS1 function inh)
Cc1cc(S(=O)(=O)N2CCCCC2CCNC(=O)C(=O)NCC2CCCO2)ccc1F (stereo unspecified)	Pf growth 48h inconclusive (no result: FBPA Giardia inh, CHX counter, Shiga toxin inh, NS1 function inh)
CNC(=O)c1cc2c(ccc3ccccc32)o1	CHX counter 33, Shiga toxin inh 81
CCOC(=O)c1c(C)oc2c1c(C=NCCC(=O)O)c(O)c1ccccc12	FBPA Giardia inh inconclusive (no result: NS1 function inh)
c1ccc(-c2cn3c(n2)-c2ccccc2C3)cc1	CHX counter 26, Shiga toxin inh 45
COc1ccc(Nc2nnc(SC(C(=O)Nc3ccc(OC)c(Cl)c3)c3ccccc3)s2)cc1 (stereo unspecified)	Pf growth 96h 9.3µM, Pf growth 48h inconclusive

Screening results from PubChem.
